Results from PubChem BioAssay (EPA / NIEHS).
Records with an inconclusive call do not appear. The source made the active and inactive calls. Rule for the calls: active = hit-call score of the fitted dose curve at least 0.9, where 1 is the maximum; inconclusive = response in the unintended direction; inactive = score below 0.9.

Each molecule was assayed against Nucleoli Translocation, AR (gene 367) (UniProt P10275) (assay: UPITT_HCI_U2OS_AR_TIF2_Nucleoli_Antagonist: University of Pittsburgh U2OS Androgen Receptor-Transcriptional Intermediary Factor 2 (AR-TIF2) Antagonism High Content Imaging Assay for Nucleoli Translocation (AID 2283997)).
Nucleoli Translocation, AR (gene 367), sequence (P10275 whole entry, looked up, the tested form may be a part): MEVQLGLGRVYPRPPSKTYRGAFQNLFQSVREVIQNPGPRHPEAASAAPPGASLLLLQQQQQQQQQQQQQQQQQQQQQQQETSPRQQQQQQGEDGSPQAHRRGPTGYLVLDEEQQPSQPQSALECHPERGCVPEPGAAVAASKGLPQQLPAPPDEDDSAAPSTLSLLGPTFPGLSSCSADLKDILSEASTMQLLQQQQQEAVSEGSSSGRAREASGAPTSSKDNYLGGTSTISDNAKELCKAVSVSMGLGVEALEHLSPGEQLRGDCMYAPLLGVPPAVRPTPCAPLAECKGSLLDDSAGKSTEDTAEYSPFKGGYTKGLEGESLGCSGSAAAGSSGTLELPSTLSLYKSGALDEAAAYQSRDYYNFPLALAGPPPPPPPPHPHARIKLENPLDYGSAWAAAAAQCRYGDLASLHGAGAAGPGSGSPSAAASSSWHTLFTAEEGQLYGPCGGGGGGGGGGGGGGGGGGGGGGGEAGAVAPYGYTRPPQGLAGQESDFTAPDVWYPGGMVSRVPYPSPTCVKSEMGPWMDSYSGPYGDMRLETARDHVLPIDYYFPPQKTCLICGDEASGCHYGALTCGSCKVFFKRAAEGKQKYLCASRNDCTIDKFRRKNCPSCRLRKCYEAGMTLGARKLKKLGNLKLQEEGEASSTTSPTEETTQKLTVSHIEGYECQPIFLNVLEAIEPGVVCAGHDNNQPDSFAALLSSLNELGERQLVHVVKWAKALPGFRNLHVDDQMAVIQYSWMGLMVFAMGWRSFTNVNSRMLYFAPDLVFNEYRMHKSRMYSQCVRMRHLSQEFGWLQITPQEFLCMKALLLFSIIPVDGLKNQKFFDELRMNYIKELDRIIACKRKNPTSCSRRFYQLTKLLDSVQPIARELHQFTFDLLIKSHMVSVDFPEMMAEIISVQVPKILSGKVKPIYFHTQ
Text: UPITT_AR_TIF2_PPIB is a cell-based, high-content imaging assay that uses U2OS, a human osteosarcoma cell line, expressing a human androgen receptor fused to red fluorescent protein and the coactivator TIF2 fused to green fluorescent protein. UPITT_HCI_U2OS_AR_TIF2_Nucleoli_Antagonist is one of four assay components measured from the UPITT_AR_TIF2_PPIB assay. It is designed to make measurements of red fluorescence localized in the nucleolar region of the cell nucleus as detected with high-content fluorescent imaging.Data from the assay component UPITT_HCI_U2OS_AR_TIF2_Nucleoli_Antagonist was analyzed into 1 assay endpoint. This assay endpoint, UPITT_HCI_U2OS_AR_TIF2_Nucleoli_Antagonist, was analyzed in the positive analysis fitting direction relative to DHT as the baseline of activity. Using a type of binding reporter, measures of receptor for loss-of-signal activity can be used to understand the binding at the pathway-level as it relates to the gene AR.
Daughter plates containing 2 uL of 10 mM compounds in DMSO were prepared and replicated from the 384-well Library of Pharmacologically Active Compounds (LOPAC) master plates using the Bravo outfitted with a 384-well transfer head. Aluminum adhesive plate seals were applied with an Abgene Seal-IT 100 (Rochester, NY) plate sealer, and the plates were stored at -20 C in a Matrical MatriMinistore (Spokane, WA) automated compound storage and retrieval system. For screening, LOPAC daughter plates were withdrawn from -20C storage, thawed to ambient temperature, centrifuged 1-2 min at 50 g, and the plate seals were removed before the transfer of 98 uL of serum-free tissue culture medium (SFM) into wells using the BioTek Microflo liquid handler (BioTek, Winooski, VT) to generate a 200 uM intermediate stock concentration of library compounds (2.0% DMSO). The diluted compounds were mixed by repeated aspiration and dispensation using a 384-well P30 dispensing head on the Evolution P3 (EP3) liquid handling platform (PerkinElmer, Waltham, MA) and then 5 uL of diluted compounds was transferred to the wells of assay plates. In the LOPAC screen, compounds were individually tested at a final concentration of 20 uM (0.2% DMSO). After the diluted compounds had been transferred from the daughter plates to the primary HCS assay plates, aluminum adhesive plate seals were applied and the diluted daughter plates were stored frozen at -20C. To confirm active compounds identified in the primary screen, we withdrew the LOPAC daughter plates containing the 200 uM intermediate concentration of library compounds (2.0% DMSO) from -20C storage, thawed them to ambient temperature, centrifuged them for 1-2 min at 50 g, and removed the plate seals. A work list was generated to direct the Multiprobe Janus liquid handling platform (PerkinElmer) to cherry pick 75 uL from the wells of the diluted daughter plates that were flagged active in the primary screen and to reformat these into a 384-well plate hit confirmation daughter plate. Five microliters of primary HCS active compounds was then transferred into triplicate wells of assay plates using a 384-well P30 dispensing head on the Evolution P3 (EP3) liquid handling platform (PerkinElmer). […] Daughter plates containing 2 uL of the serially diluted compounds in DMSO were prepared and replicated from the 384-well serial dilution master plates using the Bravo outfitted with a 384-well transfer head. Aluminum adhesive plate seals were applied and plates were stored at -20C. […] The ImageXpress Ultra (IXU) platform (Molecular Devices LLC, Sunnyvale, CA) and The ImageXpress Micro (IXM) platform were used for imaging.
In the case of `COCCOCCC[Si](C)(O[Si](C)(C)C)O[Si](C)(C)C`, the outcome is reported as “inactive”.
In the case of `Cc1cccc(C)n1`, the outcome is reported as “inactive”.
For `O=C1C=CC(=O)N1c1ccccc1`, the AC50 was 5.44 µM (active).
With `CCCCCCCCCCCCCC[P+](CCCC)(CCCC)CCCC` the AC50 was 5.62 µM (active).
In the case of `CC1CCCCC1`, the outcome is reported as “inactive”.
`CCCCCCCC/C=C\CCCCCCCC(=O)OCC(O)CO` (configuration not stated) was tested, and the outcome was “inactive”.
For `CCc1ccc(C)nc1`, the outcome was “inactive”.
With `CCCCCCCCCCCCC[N+](C)(C)Cc1ccccc1` the AC50 was 13.7 µM (active).
`CCN=C1C=CC(=C(c2ccc(N(CC)CC)cc2)c2ccc(N(CC)CC)cc2)c2ccccc21` was tested, and the AC50 was 1.4 µM (active).
In the case of `CCCCCCCCCc1ccc(OCCO)cc1`, the outcome is reported as “inactive”.
For `C[C@]12CC[C@H]3C(=CCc4cc(O)ccc43)[C@@H]1CCC2=O`, the AC50 was 0.234 µM (active).
`F[Si-2](F)(F)(F)(F)F` was tested, and the outcome was “inactive”.
